Source: PubChem BioAssay AID589 (National Center for Advancing Translational Sciences (NCATS), 2007)
Out of some 59,000 compounds screened, about 6,200 (11%) were called active. Inconclusive results (about 9%) are left out. The sample holds actives, similar compounds and a random draw of the others, so the mix is not that of the screen. Cut-off read from the data, not from the text of the source: active = max dye-equivalent concentration above about 10 nM; inconclusive = mostly about 1.1 nM to 9.6 nM; inactive = weaker than that.

Assay: qHTS Assay for Spectroscopic Profiling in 4-MU Spectral Region
Conditions: compound autofluorescence, 340/450 nm, 4-MU equivalents; active compounds read high
How it was run: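 Intrinsic fluorescence at 340/450 nm (ex/em) was read after 15 min at room temperature in pH 8.0, 100 mM Tris. Each compound concentration expressed as 4-MU-equivalent concentration from a six-point 4-MU standard series on each plate.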

Max dye-equivalent concentration, inactive:
CS(=O)(=O)N1CCCC(C(=O)N2CCOCC2)C1 (configuration not stated)
O=C(c1ccco1)N1CCC2(CC1)CN(c1ncccn1)C2
COCCCNC(=O)C1CC(=O)N(c2ccc(C)cc2)C1 (configuration not stated)
O=C(Nc1cnn(Cc2ccc(Cl)cc2)c1)C1CCCC1
N#CC(C(N)=O)=C1CCC2(CC1)OCCCCO2
O=C(NCc1ccco1)c1nc2ncccn2n1
COCCOC(=O)C1=C(C)NC(=O)CC1c1cc2c(cc1Br)OCO2 (configuration not stated)
COc1ccccc1-c1cc(C(=O)NCCCn2ccnc2)no1
COCCCNC(=O)c1ccc2c(c1)ncn2-c1ccccc1OC
Cn1c(C(=O)NCCN2CCc3ccccc3C2)cc2c(=O)[nH]c3ccccc3c21
Cc1onc(-c2ccccc2)c1C(=O)N1CCOCC1
Cc1cccc(-n2c(N)c(C(=O)N3CCN(C)CC3)sc2=S)c1
CCCCN(C)Cc1c(C)[nH]c2ccc(Cl)cc2c1=O
CCOC(=O)CSc1nnc(NC(=O)c2cccc(S(=O)(=O)N3CCCC3)c2)s1
COc1ccc(N(C(=O)c2cccnc2)S(=O)(=O)c2ccc3c(c2)n(C)c(=O)n3C)cc1
CC1(C)Cc2c(sc3nc4n(c(=N)c23)CCCCC4)CO1
O=C(CCC(=O)c1cccs1)NCc1ccccc1
CCOc1cc(C(=O)N2CCc3cc(OC)c(OC)cc3C2)ccc1OC(F)F
c1ccc(-n2nnnc2N2CCOCC2)cc1
O=C(c1ccco1)N1CCC[C@@]2(CCN(c3ccccc3)C2)C1
Cc1ccc(S(=O)(=O)N2CCCC2C(=O)NCc2ccco2)cc1 (configuration not stated)
COCCN(C(=O)CCC(=O)Nc1ccccn1)C(C(=O)NCCC(C)C)c1ccc(OC)cc1 (configuration not stated)
Cc1ccc(S(=O)(=O)NCc2nc3ccccc3c(=O)n2N)cc1

Max dye-equivalent concentration, active:
O=C(NCc1ccccn1)c1cc2ccccc2oc1=O 22 nM
O=C(Cn1cc(C(=O)c2cccs2)c2ccccc21)NCc1cccs1 29 nM
COc1ccc(-c2ccnc(SCC(=O)N3CCOCC3)n2)cc1 110 nM
Cc1ccc2cc3cc(C(=O)N4CCCCCC4)oc3nc2c1 12 nM
